Assay results reported in PubChem BioAssay AID602329 (Broad Institute, 2012).
The whole screen tested about 360,000 compounds, of which about 510 (0.14%) were called active.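 Rule for the calls: active = mean normalized replicate activity at least 40 and at least half of replicates scoring 40 or more; inconclusive = only one of the two criteria met; inactive = mean below 40 and under half of replicates reaching 40.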 The list comes from a sample in which actives are over-represented; it also holds similar structures and randomly drawn compounds.

What follows are compounds tested against DNA repair and recombination protein RAD54-like (Homo sapiens) (UniProt Q92698) (assay: RAD54 Holliday junction migration blockers – biochemical, fluorescence, single point, primary screen (AID 602329;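 note: 0% = median of neutral control wells and 100% = median of positive control wells; inhibitors cause a drop in the FAM fluorescence signal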)). Details: RAD54 Holliday junction branch migration, FAM/BHQ fluorescence; at 10.4 µM; hits give high values.
Chain of DNA repair and recombination protein RAD54-like (Homo sapiens) (Q92698 whole entry, looked up): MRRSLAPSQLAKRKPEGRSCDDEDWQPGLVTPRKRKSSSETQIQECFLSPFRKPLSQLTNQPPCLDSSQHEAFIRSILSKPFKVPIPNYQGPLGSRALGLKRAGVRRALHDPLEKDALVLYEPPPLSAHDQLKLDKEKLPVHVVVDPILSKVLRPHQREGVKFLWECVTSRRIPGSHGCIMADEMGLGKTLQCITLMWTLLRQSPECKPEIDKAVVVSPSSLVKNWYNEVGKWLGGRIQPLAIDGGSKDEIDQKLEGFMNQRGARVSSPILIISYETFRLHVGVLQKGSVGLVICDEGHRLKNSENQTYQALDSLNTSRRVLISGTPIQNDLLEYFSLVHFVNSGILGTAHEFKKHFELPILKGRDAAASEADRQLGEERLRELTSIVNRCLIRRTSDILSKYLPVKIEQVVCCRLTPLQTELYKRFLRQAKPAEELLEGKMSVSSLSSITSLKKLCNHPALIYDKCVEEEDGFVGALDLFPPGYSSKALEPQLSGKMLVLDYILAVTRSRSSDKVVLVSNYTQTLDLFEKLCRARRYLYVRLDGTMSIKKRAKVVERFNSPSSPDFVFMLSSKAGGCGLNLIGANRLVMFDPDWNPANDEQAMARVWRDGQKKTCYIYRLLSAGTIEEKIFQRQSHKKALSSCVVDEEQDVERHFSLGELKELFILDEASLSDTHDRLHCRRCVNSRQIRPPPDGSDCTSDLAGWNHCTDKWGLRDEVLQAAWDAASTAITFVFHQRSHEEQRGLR

Structure (SMILES) | inhibition
C#CCOCCOCCOCCNc1nc(N2CCN(C(=O)[C@H](CCCCN)n3cc([C@@H](N)C(C)CC)nn3)CC2)nc(N2CCN(C(=O)[C@H](Cc3ccc(O)cc3)n3cc([C@@H](N)C(C)CC)nn3)CC2)n1 (stereo not given in full) | -6.01% (inactive)
COc1ccc(NC(=O)Nc2ccc3c(c2)C(=O)N([C@@H](C)CO)C[C@H](C)[C@@H](CN(C)Cc2ccc4c(c2)OCO4)O3)cc1 | 3.59% (inactive)
O=c1oc2c(CN3CCCCC3)c(O)ccc2c2c1CCCCC2 | 3.11% (inactive)
OC[C@@H]1[C@H](c2ccc(C3=CCCC3)cc2)[C@H]2CN(Cc3ccncc3)CCCCN12 | 1.55% (inactive)
CC1CCN(CCCn2c(SCC(=O)NC3CCCC3)nc3ccccc3c2=O)CC1 | -8.12% (inactive)
Cc1noc(C)c1NC(=O)Nc1cccc2c1O[C@@H](CN(C)Cc1ccc3c(c1)OCO3)[C@@H](C)CN([C@@H](C)CO)C2=O | 7.78% (inactive)
COc1ccc(NC(=O)N(C)C[C@H]2OCc3ccccc3-c3ccccc3C(=O)N([C@H](C)CO)C[C@@H]2C)cc1 | -9.7% (inactive)
CN1C[C@@H](CO)O[C@@H](n2cnc3c(N4CCN(CCO)CC4)ncnc32)C1 | -0.96% (inactive)
CC(C)CC#Cc1cnc2c(c1)C(=O)N([C@@H](C)CO)C[C@@H](C)[C@@H](CN(C)S(=O)(=O)c1cccs1)O2 | 12.1% (inactive)
CNC[C@H]1Oc2cc(C#Cc3ccccc3)ccc2S(=O)(=O)N([C@@H](C)CO)C[C@@H]1C | 1.19% (inactive)
CCNC(=O)[C@@H]1[C@@H](CO)[C@@H]2Cn3c(ccc(C4=CCCC4)c3=O)[C@H]1N2Cc1ccccc1 | 2.92% (inactive)
C[C@@H]1CN([C@@H](C)CO)C(=O)Cc2cc(NC(=O)Nc3ccc(C(F)(F)F)cc3)ccc2O[C@H]1CN(C)C(=O)Nc1ccc(F)cc1 | 0.667% (inactive)
COc1ccc(CN(C)C[C@@H]2Oc3ccc(NC(=O)NC(C)C)cc3C(=O)N([C@@H](C)CO)C[C@H]2C)cc1 | 56.8% (active)
O=C(C[C@@H]1C[C@@H]2c3cc(NC(=O)Cc4ccncc4)ccc3O[C@@H]2[C@H](CO)O1)NCc1cccc(F)c1 | -0.719% (inactive)
CN1c2ccc(Br)cc2[C@@H]2[C@@H](CCN2S(=O)(=O)c2ccc(F)cc2)[C@@H]1CO | -1.32% (inactive)
O=C(NCCCN1CCOCC1)c1cnn2c(-c3ccccc3)cc(-c3ccccc3)nc12 | 58.3% (active)
C[C@H]1CCCCO[C@@H](CN(C)C(=O)c2ccccc2)[C@@H](C)CN([C@@H](C)CO)C(=O)c2cc(NS(=O)(=O)c3cccs3)ccc2O1 | -5.69% (inactive)
COc1ccccc1NC(=O)N1[C@H](C#N)[C@H](c2ccccc2)[C@H]1CO | 10.5% (inactive)
CCC(=O)N(C)C[C@@H]1Oc2cc(C#CCOC)ccc2S(=O)(=O)N([C@@H](C)CO)C[C@@H]1C | -1.77% (inactive)
CO[C@H]1CN(C)C(=O)c2ccc(NC(=O)c3cc(C)on3)cc2OC[C@H](C)N(C)C[C@H]1C | -1.45% (inactive)
CCOc1ccc(OCCSc2nc3ccccc3n2CC(=O)O)cc1 | -7.61% (inactive)
C=CC(=O)Nc1ccc(Nc2ccnc(Nc3ccc(N4CCN(C)CC4)cc3)n2)cc1 | 81.2% (active)
C#CCOCCOCCOCCNc1nc(N2CCN(C(=O)C([C@@H](C)O)n3cc([C@@H](N)CCCCN)nn3)CC2)nc(N2CCN(C(=O)[C@H](CCCCN)n3cc(CN)nn3)CC2)n1 (stereo not given in full) | 69.5% (active)

Structure (SMILES) | inhibition
O=C(N[C@@H]1C=C[C@H](CC(=O)N2CCOCC2)O[C@H]1CO)c1ccccn1 | -0.273% (inactive)
COc1ccc(NC(=O)N(C)C[C@H]2OCCCC[C@@H](C)Oc3ccc(NC(=O)c4ccncc4)cc3C(=O)N([C@@H](C)CO)C[C@H]2C)cc1 | 2.64% (inactive)
CN(C)C(=O)C[C@@H]1C[C@@H]2c3cc(NC(=O)NC4CCCCC4)ccc3O[C@@H]2[C@H](CO)O1 | -2.4% (inactive)
CCCC#Cc1ccc([C@@H]2[C@H](CO)N3CCCCN(S(=O)(=O)c4ccccc4F)C[C@@H]23)cc1 | 6.77% (inactive)
COCC(=O)Nc1ccc2c(c1)[C@@H]1C[C@H](CC(=O)NCc3cc(F)ccc3F)O[C@@H](CO)[C@@H]1O2 | -1.13% (inactive)
CN1c2ccc(-c3ccccc3)cc2[C@@H]2[C@@H](CCN2C(=O)c2ccccc2F)[C@@H]1CO | 4.56% (inactive)
C[C@@H]1CN([C@@H](C)CO)C(=O)c2ccccc2-c2ccccc2CO[C@H]1CN(C)C(=O)Nc1ccccc1 | 2.07% (inactive)
CC1CCc2sc3nc(N4CCN(CCO)CC4)n4ncnc4c3c2C1 (stereo not given) | 53.7% (active)
C[C@H](CO)N1C[C@H](C)[C@@H](CN(C)S(=O)(=O)c2ccc(Cl)cc2)Oc2ccc(NS(=O)(=O)c3cn(C)cn3)cc2C1=O | -4.21% (inactive)
C[C@H](CO)N1C[C@H](C)[C@@H](CN(C)S(=O)(=O)c2cn(C)cn2)Oc2ccc(N(C)C)cc2CC1=O | -0.235% (inactive)
COc1cccc(C(=O)Nc2ccc3c(c2)C(=O)N(C)[C@@H]2CC[C@@H](CC(=O)NCCCN4CCOCC4)O[C@@H]2CO3)c1 | 8.84% (inactive)
CC(C)NC(=O)N(C)C[C@@H]1Oc2ncc(-c3ccc(C(=O)N(C)C)cc3)cc2C(=O)N([C@H](C)CO)C[C@H]1C | -0.445% (inactive)
COc1cccc(NC(=O)C[C@@H]2CC[C@H]3[C@@H](COc4ccc(NC(=O)C5CCOCC5)cc4C(=O)N3C)O2)c1 | -1.97% (inactive)
CCCCCCCCCCOC(=O)Cn1c(COc2ccc(C)cc2)[n+](C)c2ccccc21 | 50.3% (active)
COC(=O)c1c(NC(=O)c2ccc(S(=O)(=O)N3CCOCC3)cc2)sc2c1CCN(C(C)C)C2 | 75% (active)
Cc1ccc(-n2c(=O)c(C#N)cc3c(=O)n4ccccc4nc32)cc1C | -1.05% (inactive)
Cc1noc(C)c1NC(=O)Nc1cccc2c1O[C@@H](CN(C)Cc1ccc(C(F)(F)F)cc1)[C@@H](C)CN([C@@H](C)CO)C2=O | 3.12% (inactive)
Cc1ccc(S(=O)(=O)N(C)C[C@@H]2Oc3ccc(NC(=O)Nc4ccc5c(c4)OCO5)cc3C(=O)N([C@@H](C)CO)C[C@@H]2C)cc1 | 2.81% (inactive)
C[C@@H]1CN([C@H](C)CO)C(=O)c2cccc(NS(=O)(=O)c3ccc(Cl)cc3)c2O[C@@H]1CN(C)Cc1ccc(Cl)c(Cl)c1 | -2.03% (inactive)
CO[C@H]1CC[C@H]2CCOc3c(C#N)cccc3C(=O)N(C)CC3(CCCCC3)CC(=O)N(C)C[C@@H]1O2 | -12.8% (inactive)
C[C@@H]1CN([C@@H](C)CO)C(=O)c2cc(C#Cc3ccncc3)cnc2O[C@@H]1CN(C)C(=O)CN(C)C | 0.163% (inactive)
Cc1cccn2c(=O)c3cc(C#N)c(=NC(=O)c4cccnc4)n(CC4CCCO4)c3nc12 (stereo not given) | -4.7% (inactive)
